# DRD3 agonist = D3 dopamine receptor (human) agonism | D3R DiscoveRx beta-arrestin cells, luminescence, 90 min | max activation, % | hit rate 0.58% among 410,000 | AID 652048; in the data active means max activation above about 30%
#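 Agonist mode: compounds and dopamine controls were applied to plated cells for 90 min at 37 degrees C after an overnight attachment at 1500 cells/well. Luminescent read-out followed 30 - 60 minutes at room temperature with DiscoveRx detection reagent.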
# D1 antag = human D1 dopamine receptor antagonism; HEK293 TREx D1 cells, calcium flux, dopamine EC80; stronger effect = lower value; activity change, negative = inhibition, % at 10 µM; hit rate 3.2% among 360,000; in the data active means activity change below about -30%
# Target sequence (P21728 whole entry, looked up): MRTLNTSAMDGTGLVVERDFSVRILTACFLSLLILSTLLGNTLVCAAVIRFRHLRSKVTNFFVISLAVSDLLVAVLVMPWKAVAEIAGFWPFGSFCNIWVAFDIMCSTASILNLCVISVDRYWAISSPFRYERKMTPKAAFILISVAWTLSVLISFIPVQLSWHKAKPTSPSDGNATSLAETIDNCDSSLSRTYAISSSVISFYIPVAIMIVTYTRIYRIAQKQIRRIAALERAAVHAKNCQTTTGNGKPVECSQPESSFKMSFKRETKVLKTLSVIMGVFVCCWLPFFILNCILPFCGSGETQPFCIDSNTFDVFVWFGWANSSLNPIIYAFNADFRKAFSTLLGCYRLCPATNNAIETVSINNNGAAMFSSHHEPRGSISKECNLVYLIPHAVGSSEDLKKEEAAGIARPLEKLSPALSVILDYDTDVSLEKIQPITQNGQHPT
#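 Calcium flux readout: force-coupled, inducible Hek293 Trex D1 line, cells induced overnight at 30 C with tetracycline, dye-loaded 30–90 min at RT. Antagonism scored against EC80 dopamine challenge given 180 s after compound.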
# D3 antag = D3 dopamine receptor (human) antagonism; P35462; D3R cells, DiscoveRx beta-arrestin luminescence, antagonist mode; stronger effect = lower value; max response, negative = inhibition, %; hit rate 2.5% among 360,000; AID 652054; in the data active means max response below about -50%; inconclusive means no clear call, values can overlap the other calls
#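 Cells expressing the human receptor were seeded at 1500 cells/well, incubated overnight at 37 degrees C in 5% CO2, then exposed to library compounds with dopamine controls for 90 minutes at 37 degrees C before luminescent detection.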
# D1 PAM = human D1 dopamine receptor positive modulation. P21728. HEK293 TREx D1 cells, calcium flux, dopamine EC20 potentiation. potentiation, % at 10 µM. hit rate 0.036% among 360,000. AID 504651; in the data active means potentiation above about 30%
# D1 ag = agonists of human D1 dopamine receptor; P21728; HEK293 T-REx D1 cells, calcium flux, agonist mode; activation, % at 2 µM; hit rate 1% among 360,000; AID 504660; in the data active means activation above about 30%
#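 Agonism was scored from calcium flux recorded over 180 s (1 read/s) after pintool compound addition, following a 10-cycle baseline. Cells were inducible force-coupled HEK293 TREx D1, plated overnight at 30 C and loaded with no-wash calcium dye.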
# A number is an active result; - = inactive; ? = inconclusive; . = not tested or not shown. Only some compounds are listed: those with a hit (about 6% of all), similar ones and a draw of the others.
SMILES,DRD3 agonist,D1 antag,D3 antag,D1 PAM,D1 ag
NCCc1ccc(O)cc1,32.2,-,-,-,-
Cc1ccc(-n2c(O)c(C=NCc3ccccn3)c(=O)[nH]c2=S)cc1,-,-,-,-,-
CCCC1=Nc2cc(C(=O)NC3CCC(C)CC3)ccc2Sc2ccccc21 (configuration not stated),-,-,.,-,-
Cc1cccc(CN2CCN(c3ccc(Cl)cc3)CC2)c1,-,-,-95,-,-
CCN(CC)CCCOC(=O)C(OC(C)C)(c1ccccc1)c1ccccc1,-,-,-101,-,-
Cc1ccsc1C(=O)C1CCCN(Cc2cnn(C(C)C)c2)C1 (configuration not stated),-,-,-73,-,-
CCS(=O)(=O)C(C)(C)S(=O)(=O)CC,-,.,.,.,.
Cc1ccc(-n2c(/C=C\c3ccc(F)c(F)c3)nc3ccccc3c2=O)c(C)c1,-,-,.,-,-
O=S1(=O)N(CCN2CC=C(c3c[nH]c4cc(F)ccc34)CC2)c2cccc3c2N1CCC3,-,-40.9,-100.5,-,-
CN1CCN=C(c2ccccc2)c2cc(Cl)ccc21,-,.,.,.,.
CCOc1ccc(CN(CCc2ccc3c(c2)OCO3)Cc2cccc(Br)c2)cc1,-,-,.,-,-
Oc1ccc2c3c1O[C@H]1[C@@H](O)C=C[C@H]4[C@@H](C2)NCC[C@@]341,-,.,.,.,.
COc1cccc(C2SCC(=O)Nc3c2c(C)nn3-c2ccc(C)c(Cl)c2)c1OC (configuration not stated),-,-,.,-,-
Cc1ccccc1CN1CCN(C(=O)Cc2ccccc2)CC1,-,-,-,-,-
CCN(CC)CCOC(=O)C(C)(c1ccccc1)c1ccccc1,-,.,.,.,.
CCc1ccc(CNCCc2ccc(F)cc2)cc1,-,-,-,-,61.7
CCc1ccc(CN2CCCC(C(=O)c3sccc3C)C2)o1 (configuration not stated),-,-,-52,-,-
CCC(=O)O[C@](Cc1ccccc1)(c1ccccc1)[C@H](C)CN(C)C,55.4,.,.,.,.
CC(C(=O)c1cn(C)c2ccccc12)c1ccccc1 (configuration not stated),-,-,-70,-,-
COc1ccc(NC(=O)c2cccn(Cc3ccc(Cl)cc3)c2=O)c(OC)c1,-,-40,.,-,-
N#Cc1cccc(NC(=O)c2sc3nc4c(cc3c2N)N2CCC4CC2)c1,-,-,.,-,-
Nc1ccc2nonc2c1[N+](=O)[O-],-,-,-,-,92
CC1(C)CN=C(Nc2ccc(F)c(F)c2)S1,-,-,-,.,-
NCCc1c[nH]c2ccc(F)cc12,.,-30,.,-,-
CC[C@H]1[C@@H]2C[C@H]3[C@@H]4N(C)c5ccccc5[C@]45C[C@@H](C2[C@H]5O)N3[C@@H]1O (some centres not stated),-,.,.,.,.
SMILES,DRD3 agonist,D1 antag,D3 antag,D1 PAM,D1 ag
CC(C)Oc1cccnc1N(C)C1CCN(Cc2ccccc2)CC1,-,.,-95.4,.,.
CCCC(C)C1(CC)C(=O)NC(=O)NC1=O (configuration not stated),-,.,.,.,.
N#CCN1CCN(c2ccc(C(F)(F)F)cc2)CC1,-,-50,-,-,-
Clc1ccccc1CN1CCN(c2ccccc2Cl)CC1,-,-,-83,-,-
CC(C)(C)c1cc(O)ccc1O,-,.,.,.,.
CCCCCCN1CCN(c2ccc(Cl)cc2)CC1,-,-,?,-,-
Oc1ccc(CCN2CCCCC2)cc1,-,.,-,.,.
CCN1C[C@]2(COC)[C@H](O)C[C@H](OC)[C@@]34[C@@H]5C[C@@]6(O)[C@H](OC(=O)c7ccccc7)[C@@H]5[C@@](OC(C)=O)([C@@H]([C@H](OC)[C@H]23)[C@@H]14)[C@@H](O)[C@@H]6OC,-,.,.,.,.
Cc1ccc(CN2CCN(Cc3ccccc3F)CC2)cc1,-,-,?,-,-
COc1cc(C[C@H](C)N)c(OC)cc1C,-,.,.,.,.
COc1ccc(C[C@@H]2c3cc(O)c(OC)cc3CCN2C)cc1O,-,-88,-117,-,-
CN1/C(=C\C=C2C(=O)NC(=S)NC2=O)C(C)(C)c2ccccc21,-,-,-,-,484
O=C(Cc1ccccc1)N1CCN(C2CCCC2)CC1,-,-,-72,-,-
CCOc1ccc(CNCCc2ccc3c(c2)OCO3)cc1,-,-,-86.4,-,30.5
CCC1C2CC3C4N(C)c5ccccc5C45CC(C2C5O)N3[C@@H]1O (some centres not stated),-,-,-70,-,-
O=P(O)(O)C(Cl)(Cl)P(=O)(O)O,-,.,.,.,.
COCCNC(=O)c1c(NC(=O)c2ccco2)n(Cc2ccccc2)c2nc3ccccc3nc12,-,-,-,-,-
CCCCCCCCOC(=O)c1ccccc1C(=O)OCCCCCCCC,-,.,.,.,.
Fc1ccccc1N1CCN(Cc2ccc3c(c2)OCO3)CC1,-,-,?,-,-
COc1ccccc1CNCCc1ccc(F)cc1,-,-,-55.4,-,-
CCN1C(=O)NC(=O)/C(=C\c2cn(CC(=O)O)c3ccccc23)C1=O,.,-,.,-,-
COC(=O)[C@@H]1[C@@H](C(=O)OC)C2(c3ccccc3-c3ccccc32)N(c2ccc(Cl)cc2)N1C#N,-,-,-76.3,-,-
[H+].[H+].[Hg+2].[O-]B([O-])[O-].[c-]1ccccc1,-,.,.,.,.
COC(=O)C1=C(c2ccccc2OCc2ccccc2)C[C@@H]2CC[C@H]1N2C(=O)NC1CCN(Cc2ccccc2)CC1,-,-,-84.6,-,-
c1ccc(CCCN2CCN(CCOC(c3ccccc3)c3ccccc3)CC2)cc1,-,.,-75.6,.,.
SMILES,DRD3 agonist,D1 antag,D3 antag,D1 PAM,D1 ag
CC1(C)C2CC=C(CN3CCOCC3)C1C2 (configuration not stated),-,-,-53.0,-,-
CC(C)NC(C)C(=O)c1ccc2ccccc2c1 (configuration not stated),-,-34.5,-,-,-
COc1cc2c(cc1O)[C@@H]1Cc3ccc(OC)c(O)c3CN1CC2,-,-90,-100,-,-
COC(=O)C1=C(c2ccc(-c3ccccc3)c(F)c2)C[C@@H]2CC[C@H]1N2C(=O)NCCO,-,-39.9,-,-,-
N#Cc1ccccc1NC(=O)c1cccn(Cc2ccccc2)c1=O,-,.,.,-,-
CCN(CC)CCNCC(=O)Nc1ccc(Cl)cc1C(=O)c1ccccc1,-,-38.5,-55.6,-,-
Clc1ccccc1N1CCN(Cc2ccc3c(c2)OCO3)CC1,-,-,-88,-,-
O=C(Nc1ccccc1F)OC1CN2CCC1CC2 (configuration not stated),-,-,-,-,-
COc1ccc2c3c1O[C@H]1[C@H](O)CC[C@H]4[C@@H](C2)N(C)CC[C@@]341,-,.,.,.,.
CC(C)(O)C(Cl)(Cl)Cl,-,.,.,.,.
Cc1ccc(OCC(=O)N2CCN(Cc3ccc4c(c3)OCO4)CC2)cc1C,-,-,-,-,-
CCOc1ccccc1N1C(=O)NC(=O)/C(=C/c2ccc3c4c(cccc24)CC3)C1=O,-,-,-52,-,-
O=C(c1cc(F)ccc1F)C1CCCN(Cc2ccc3nonc3c2)C1 (configuration not stated),-,-30.6,-,-,-
